Test results from PubChem BioAssay (NCI).
The panel holds about 79,000 compounds, 15% with a hit somewhere; the sample as a whole holds those more often. A number with no mark means an inactive call. Calls of active or inactive are those of the source. Cut-off read from the data, not from the text of the source: active = growth inhibition above about 70%; inactive = the rest.

Columns and labels:
[1] = NCI Yeast Anticancer Drug Screen. Data for the rad52 strain (AID 147);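 note: 0% = growth of vehicle-treated control cultures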; conditions: S. cerevisiae rad52 mutant growth inhibition, active compounds read high
Method in brief: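 Measured: yeast growth inhibition. System: strain with a defined DNA damage repair alteration. Reference: vehicle-treated control cultures.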

[2] = NCI Yeast Anticancer Drug Screen. Data for the wt1 strain (AID 149);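 note: 0% = growth of vehicle-treated wt1 cultures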; conditions: S. cerevisiae wt1 strain (SPY 50644) growth inhibition, active compounds read high
Method in brief: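 Growth inhibition read against vehicle controls after compound exposure of the wt1 yeast strain.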

[3] = NCI Yeast Anticancer Drug Screen. Data for the rad50EPP+ strain (AID 151);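 note: 0% = growth of vehicle-treated control cultures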; conditions: S. cerevisiae rad50 mutant strain, active compounds read high
Method in brief: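 One strain with a rad50 alteration (rad50EPP+) was compound-treated, its growth then compared to that of vehicle controls.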

[4] = NCI Yeast Anticancer Drug Screen. Data for the mgt1 strain (AID 153); conditions: S. cerevisiae mgt1 mutant growth inhibition, active compounds read high
Method in brief: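 After exposure of the mgt1 yeast mutant to compound, growth was measured and reported as inhibition compared with vehicle controls.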

[5] = NCI Yeast Anticancer Drug Screen. Data for the rad50 strain (AID 155);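 note: 0% = growth of vehicle-only cultures of the same strain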; conditions: S. cerevisiae rad50 strain growth inhibition, active compounds read high
Method in brief: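 Readout: growth inhibition relative to vehicle-treated cultures. Compound exposure was carried out in a genetically defined yeast strain deficient in DNA damage repair.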

[6] = NCI Yeast Anticancer Drug Screen. Data for the mec2-1 strain (AID 157); conditions: S. cerevisiae mec2-1 strain, active compounds read high
Method in brief: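 Test agents were screened against the mec2-1 yeast strain, with defined DNA repair or cell cycle alteration. Growth was scored as inhibition against vehicle-only controls.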

[7] = NCI Yeast Anticancer Drug Screen. Data for the rad14 strain (AID 159);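 note: 0% = growth of vehicle-treated control cultures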; conditions: S. cerevisiae rad14 strain growth inhibition, active compounds read high
Method in brief: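 Growth inhibition vs vehicle controls; genetically altered yeast strain (DNA damage repair defect) treated with test compounds.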

[8] = NCI Yeast Anticancer Drug Screen. Data for the sgs1 mgt1 strain (AID 161);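 note: 0% = growth of cultures given vehicle only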; conditions: S. cerevisiae sgs1 mgt1 strain, active compounds read high
Method in brief: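 Read-out: growth inhibition vs vehicle controls. Cells: mutant yeast strain deficient in DNA damage repair.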

[9] = NCI Yeast Anticancer Drug Screen. Data for the CLN2oe strain (AID 163);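 note: 0% = growth of vehicle-only control cultures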; conditions: S. cerevisiae CLN2oe strain, active compounds read high
Method in brief: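 Here, growth inhibition in a cell-cycle-altered yeast strain after compound exposure was quantified against vehicle control growth.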

[10] = NCI Yeast Anticancer Drug Screen. Data for the cln2 rad14 strain (AID 165);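 note: 0% = growth equal to vehicle treated cultures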; conditions: S. cerevisiae cln2 rad14 strain, active compounds read high
Method in brief: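 Growth of compound-exposed yeast (cln2 rad14 genotype) measured and expressed as inhibition relative to vehicle.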

[11] = NCI Yeast Anticancer Drug Screen. Data for the bub3 strain (AID 167); conditions: S. cerevisiae bub3 mutant strain, active compounds read high
Method in brief: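 Readout: yeast growth inhibition, expressed relative to vehicle-only wells. The test organism is a mutant strain from a panel with lesions in DNA repair or checkpoint genes.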

[12] = NCI Yeast Anticancer Drug Screen. Data for the wt2 strain (AID 169);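 note: 0% = growth of vehicle-treated yeast cultures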; conditions: S. cerevisiae wt2 strain growth inhibition, active compounds read high
Method in brief: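 Genetically defined yeast strains from a DNA-repair/cell-cycle panel were used. Compound-exposed yeast growth was measured, and the inhibition was calculated relative to vehicle treatment.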

[13] = NCI Yeast Anticancer Drug Screen. Data for the mlh1 strain (AID 171);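 note: 0% = growth of vehicle-treated control cultures of the same strain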; conditions: S. cerevisiae mlh1 strain growth inhibition, active compounds read high
Method in brief: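 Here the genetically defined yeast mutant is grown with each compound, and the extent to which its growth falls below that of vehicle-exposed cells is reported.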

[14] = NCI Yeast Anticancer Drug Screen. Data for the mlh1 rad18 strain (AID 175); conditions: S. cerevisiae mlh1 rad18 strain growth inhibition, active compounds read high
Method in brief: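 In this whole-cell yeast screen, a strain with altered DNA damage repair is challenged with compound, and its growth is measured against matched vehicle-treated controls.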

[15] = NCI Yeast Anticancer Drug Screen. Data for the rad18 strain (AID 177); conditions: S. cerevisiae rad18 mutant growth inhibition, active compounds read high
Method in brief: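 Screen uses a yeast strain with a defined lesion in DNA damage repair; compound effect is read as loss of growth compared to untreated vehicle cultures.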

[16] = at 5.0 µM (retest, dose inferred, filed as 0.5)
[17] = at 50.0 µM (retest, dose inferred, filed as 5.0)

## Cc1c2cccc(Sc3ccccc3)c2c2c3c(cccc13)[S+](c1ccccc1)C2 (stereo not drawn)
[1]; at 1.2 µM
  growth inhibition: 13%
[1]; at 3.7 µM
  growth inhibition: 41%
[1]; at 11.0 µM
  growth inhibition: 96% (active)
[1]; at 33.0 µM
  growth inhibition: 95% (active)
[1]; at 100.0 µM
  growth inhibition: 88% (active)
[2]; at 1.2 µM
  growth inhibition: 8%
[2]; at 3.7 µM
  growth inhibition: 19%
[2]; at 11.0 µM
  growth inhibition: 96% (active)
[2]; at 33.0 µM
  growth inhibition: 96% (active)
[2]; at 100.0 µM
  growth inhibition: 88% (active)
[3]; at 1.2 µM
  growth inhibition: 4%
[3]; at 3.7 µM
  growth inhibition: 12%
[3]; at 11.0 µM
  growth inhibition: 39%
[3]; at 33.0 µM
  growth inhibition: 88% (active)
[3]; at 100.0 µM
  growth inhibition: 88% (active)
[4]; at 1.2 µM
  growth inhibition: 5%
[4]; at 3.7 µM
  growth inhibition: 4%
[4]; at 11.0 µM
  growth inhibition: 97% (active)
[4]; at 33.0 µM
  growth inhibition: 95% (active)
[4]; at 100.0 µM
  growth inhibition: 90% (active)
[5]; at 1.2 µM
  growth inhibition: 25%
[5]; at 3.7 µM
  growth inhibition: 69%
[5]; [16]
  growth inhibition: 58%
[5]; at 11.0 µM
  growth inhibition: 97% (active)
[5]; at 33.0 µM
  growth inhibition: 94% (active)
[5]; [17]
  growth inhibition: 97% (active)
[5]; at 50.0 µM
  growth inhibition: 90.9% (active)
[5]; at 100.0 µM
  growth inhibition: 82% (active)
[6]; at 1.2 µM
  growth inhibition: 7%
[6]; at 3.7 µM
  growth inhibition: 30%
[6]; [16]
  growth inhibition: 28%
[6]; at 11.0 µM
  growth inhibition: 98% (active)
[6]; at 33.0 µM
  growth inhibition: 95% (active)
[6]; [17]
  growth inhibition: 97% (active)
[6]; at 50.0 µM
  growth inhibition: 93.5% (active)
[6]; at 100.0 µM
  growth inhibition: 91% (active)
[7]; at 1.2 µM
  growth inhibition: -1%
[7]; at 3.7 µM
  growth inhibition: 17%
[7]; at 11.0 µM
  growth inhibition: 98% (active)
[7]; at 33.0 µM
  growth inhibition: 96% (active)
[7]; at 100.0 µM
  growth inhibition: 90% (active)
[8]; [16]
  growth inhibition: 18%
[8]; [17]
  growth inhibition: 98% (active)
[8]; at 50.0 µM
  growth inhibition: 94.2% (active)
[9]; at 1.2 µM
  growth inhibition: -3%
[9]; at 3.7 µM
  growth inhibition: -1%
[9]; at 11.0 µM
  growth inhibition: 96% (active)
[9]; at 33.0 µM
  growth inhibition: 92% (active)
[9]; at 100.0 µM
  growth inhibition: 84% (active)
[10]; [16]
  growth inhibition: 7%
[10]; [17]
  growth inhibition: 96% (active)
[10]; at 50.0 µM
  growth inhibition: 93.4% (active)
[11]; at 1.2 µM
  growth inhibition: -5%
[11]; at 3.7 µM
  growth inhibition: 27%
[11]; [16]
  growth inhibition: 16%
[11]; at 11.0 µM
  growth inhibition: 97% (active)
[11]; at 33.0 µM
  growth inhibition: 94% (active)
[11]; [17]
  growth inhibition: 97% (active)
[11]; at 50.0 µM
  growth inhibition: 95.2% (active)
[11]; at 100.0 µM
  growth inhibition: 87% (active)
[12]; at 1.2 µM
  growth inhibition: 6%
[12]; at 3.7 µM
  growth inhibition: 25%
[12]; at 11.0 µM
  growth inhibition: 97% (active)
[12]; at 33.0 µM
  growth inhibition: 95% (active)
[12]; at 100.0 µM
  growth inhibition: 86% (active)
[13]; at 1.2 µM
  growth inhibition: 0%
[13]; at 3.7 µM
  growth inhibition: 22%
[13]; at 11.0 µM
  growth inhibition: 98% (active)
[13]; at 33.0 µM
  growth inhibition: 96% (active)
[13]; at 100.0 µM
  growth inhibition: 93% (active)
[14]; [16]
  growth inhibition: 18%
[14]; [17]
  growth inhibition: 97% (active)
[14]; at 50.0 µM
  growth inhibition: 93.3% (active)
[15]; at 1.2 µM
  growth inhibition: 28%
[15]; at 3.7 µM
  growth inhibition: 65%
[15]; at 11.0 µM
  growth inhibition: 97% (active)
[15]; at 33.0 µM
  growth inhibition: 95% (active)
[15]; at 100.0 µM
  growth inhibition: 83% (active)
